Consider 36 compounds from publication PMC5540273 (PLoS ONE, 2017).
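Further: KINOMEscan kinase panel screen.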

In the first test the test system is T1, PIP5K2C.
T1 construct: gene PIP4K2C
The conditions noted are these: concentration: 1 μM, replicates: in singlicate; n = 1.
For the compound `Fc1cccc(COc2ccc(Nc3ncnc4cc[nH]c34)cc2Cl)c1`, the “%Inh” value is recorded as 5%.

For the compound `O=C(CCO)NCCn1ccc2ncnc(Nc3ccc(Oc4cccc(C(F)(F)F)c4)c(Cl)c3)c21`, the “%Inh” value is reported as 26%.

As to `COc1cc2c(Nc3cccc(NC(=O)c4ccccc4)c3)ncnc2cc1OCCCN1CCOCC1` [GSK223810], the “%Inh” value stood at 0%.

`Cl.Cn1ccc(-c2cccc(Nc3ccnc4cc(-c5nccs5)ccc34)c2)n1` [GW525701]: the “%Inh” value is given as 50%.

As to `Nc1n[nH]c2nnc(-c3ccccc3)cc12` [SB-517389], the “%Inh” value came to 7%.

Turning to `Fc1cccc(COc2ccc(Nc3ncnc4nn5ccccc5c34)cc2Cl)c1` [GW689066], the “%Inh” value came out at 32%.

`CN1c2ccc(-c3ccc(C(=O)NCCO)cc3)cc2-c2[nH]ncc2S1(=O)=O`: the “%Inh” value is listed as 76%.

For `Clc1cccc(-c2nc(Nc3ccncc3)c3ccccc3n2)c1` [GW873004], the “%Inh” value amounted to 49%.

Take `COc1ccc(Nc2nccc(N3CCC(NC(=O)c4cccc(NC(C)=O)c4)C3)n2)cc1` (stereo not drawn) [GSK1379732]: the “%Inh” value was found to be 57%.

As to `COc1ccc(Nc2nccc(N3CCC(NC(=O)Nc4ccc5c(c4)OCO5)C3)n2)cc1` (stereo not drawn) [GSK1379745], the “%Inh” value is recorded as 44%.

On to `COC(=O)c1c(-c2ccccc2)c2cc(Cl)ccc2c(=O)n1Cc1ccc(S(C)(=O)=O)cc1`, for which the “%Inh” value is 0%.

For the compound `Cc1ccc(NC(=O)c2cccc(C#N)c2)cc1-c1ccc(C(=O)Nc2ccncc2)cc1` [GSK1398463], the “%Inh” value turned out to be 0%.

`O=C(c1ccc(-c2cc(-c3c[nH]nc3-c3ccccn3)ccn2)cc1)N1CCCC1` [GW792479]: the “%Inh” value was 97%.

Take `O=c1cc(N2CCOCC2)nc2n(Cc3cccc(Cl)c3)ccn12` [GSK2296823]: the “%Inh” value is 0%.

For the compound `Cn1cc(-c2ccc3c(c2)CCN3C(=O)Cc2cccc(C(F)(F)F)c2)c2c(N)ncnc21` [GSK2606414], the “%Inh” value was determined as 0%.

On to `CSc1ccc(NC2=C(c3ccccc3Cl)C(=O)NC2=O)cc1` [SB-342411], for which the “%Inh” value is listed as 0%.

As to `FC(F)(F)c1cc(Nc2nccc(-c3c(-c4ccc(Cl)cc4)nn4ncccc34)n2)ccc1Cl` [GW829351], the “%Inh” value is on record as 0%.

In the case of `Nc1nc(-c2ccc3c(N)n[nH]c3c2)cc(N2CCCCC2)n1` [GSK2228768], the “%Inh” value is 0%.

Consider `Nc1nc(-c2cccnc2)c(-c2ccnc3ccccc23)s1` [GW684083], for which the “%Inh” value was 51%.

`O=C(Nc1ccccc1)Nc1ccc(Oc2ccc3nccn3n2)cc1`: the “%Inh” value was determined as 25%.

For the compound `O=C(Nc1ccccc1F)NC1CCN(c2ccnc(Nc3ccc(F)cc3)n2)C1` (stereo not drawn) [GSK1379722], the “%Inh” value turned out to be 18%.

With `CNc1nccc(-c2c(-c3ccc(F)cc3)ncn2CCCN2CCOCC2)n1` [SB-222516], the “%Inh” value stood at 0%.

In the case of `CCn1c(-c2ccncc2)nc2cnccc21` [SB-735216], the “%Inh” value amounted to 0%.

On to `Fc1cccc(COc2ccc(Nc3ncnc4sc(-c5ccc[nH]5)cc34)cc2Cl)c1` [GW707818], for which the “%Inh” value is 25%.

Take `N#Cc1ccc(Oc2ccc(Nc3ncnc4cc[nH]c34)cc2Cl)cc1`: the “%Inh” value was 0%.

Regarding `Cc1cc(N2CCC(NS(=O)(=O)c3ccc(F)cc3)CC2)nc(Nc2cccc(C#N)c2)n1.O=C(O)C(F)(F)F` [GSK1653537], the “%Inh” value was 4%.

Turning to `CC(C)(C)OC(=O)NC1CCCN(c2cc(-c3ccc4c(N)n[nH]c4c3)nc(N)n2)C1` (stereo not drawn) [GSK2286096], the “%Inh” value came to 0%.

With `Fc1ccc(-c2ncn(CCCNCc3ccccc3)c2-c2ccncc2)cc1`, the “%Inh” value was determined as 3%.

Consider `Cc1ccc(C)c(NC(=O)NCCNc2ccnc(Nc3ccc(F)cc3)n2)c1` [GSK1379878], for which the “%Inh” value is on record as 25%.

`CSc1nn2c(=O)cc(N3CCOCC3)nc2n1Cc1cccc(Cl)c1Cl` [GSK2347225]: the “%Inh” value came out at 7%.

As to `c1ccc(-c2ccc3c(-c4ccnc(Nc5ccc6c(c5)OCCO6)n4)cnn3n2)cc1` [GW818941], the “%Inh” value was determined as 36%.

As for `CCc1nc(-c2cccc(N(C)S(=O)(=O)c3ccccc3)c2)c(-c2ccnc(Nc3ccc(N4CCN(C(C)=O)CC4)nc3)n2)s1` [GSK1645895], the “%Inh” value came out at 63%.

In the case of `Cl.Cl.c1ccc(-c2cc3ccncc3cc2OC2CCNCC2)cc1` [GSK1122999], the “%Inh” value is listed as 6%.

As for `CS(=O)(=O)CCNCc1nc(-c2ccc3ncnc(Nc4ccc(OCc5cccc(F)c5)c(Cl)c4)c3c2)cs1.Cl` [GW583340], the “%Inh” value stood at 24%.

For `Cc1cccc(-c2nc(Nc3ccc4[nH]nnc4c3)c3ccccc3n2)n1` [GW867587], the “%Inh” value was determined as 0%.

Consider `Nc1nc(-c2ccccn2)c(-c2ccnc3ccccc23)s1` [GW548057], for which the “%Inh” value is recorded as 57%.

A further test deals with T2, PKAC-alpha.
T2 construct: gene PRKACA
The conditions noted are these: concentration: 1 μM, replicates: in singlicate; n = 1.
Consider `Fc1cccc(COc2ccc(Nc3ncnc4cc[nH]c34)cc2Cl)c1`, for which the “%Inh” value was 25%.

Take `O=C(CCO)NCCn1ccc2ncnc(Nc3ccc(Oc4cccc(C(F)(F)F)c4)c(Cl)c3)c21`: the “%Inh” value stood at 0%.

Take `COc1cc2c(Nc3cccc(NC(=O)c4ccccc4)c3)ncnc2cc1OCCCN1CCOCC1` [GSK223810]: the “%Inh” value is recorded as 100%.

Regarding `Cl.Cn1ccc(-c2cccc(Nc3ccnc4cc(-c5nccs5)ccc34)c2)n1` [GW525701], the “%Inh” value is recorded as 0%.

On to `Nc1n[nH]c2nnc(-c3ccccc3)cc12` [SB-517389], for which the “%Inh” value came out at 0%.

On to `Fc1cccc(COc2ccc(Nc3ncnc4nn5ccccc5c34)cc2Cl)c1` [GW689066], for which the “%Inh” value is reported as 0%.

Take `CN1c2ccc(-c3ccc(C(=O)NCCO)cc3)cc2-c2[nH]ncc2S1(=O)=O`: the “%Inh” value is reported as 33%.

For the compound `Clc1cccc(-c2nc(Nc3ccncc3)c3ccccc3n2)c1` [GW873004], the “%Inh” value amounted to 2%.

Regarding `COc1ccc(Nc2nccc(N3CCC(NC(=O)c4cccc(NC(C)=O)c4)C3)n2)cc1` (stereo not drawn) [GSK1379732], the “%Inh” value was found to be 0%.

In the case of `COc1ccc(Nc2nccc(N3CCC(NC(=O)Nc4ccc5c(c4)OCO5)C3)n2)cc1` (stereo not drawn) [GSK1379745], the “%Inh” value was 5%.

In the case of `COC(=O)c1c(-c2ccccc2)c2cc(Cl)ccc2c(=O)n1Cc1ccc(S(C)(=O)=O)cc1`, the “%Inh” value turned out to be 5%.

Take `Cc1ccc(NC(=O)c2cccc(C#N)c2)cc1-c1ccc(C(=O)Nc2ccncc2)cc1` [GSK1398463]: the “%Inh” value was found to be 0%.

With `O=C(c1ccc(-c2cc(-c3c[nH]nc3-c3ccccn3)ccn2)cc1)N1CCCC1` [GW792479], the “%Inh” value is reported as 0%.

For `O=c1cc(N2CCOCC2)nc2n(Cc3cccc(Cl)c3)ccn12` [GSK2296823], the “%Inh” value amounted to 0%.

Turning to `Cn1cc(-c2ccc3c(c2)CCN3C(=O)Cc2cccc(C(F)(F)F)c2)c2c(N)ncnc21` [GSK2606414], the “%Inh” value amounted to 4%.

For `CSc1ccc(NC2=C(c3ccccc3Cl)C(=O)NC2=O)cc1` [SB-342411], the “%Inh” value turned out to be 74%.

Take `FC(F)(F)c1cc(Nc2nccc(-c3c(-c4ccc(Cl)cc4)nn4ncccc34)n2)ccc1Cl` [GW829351]: the “%Inh” value was 0%.

In the case of `Nc1nc(-c2ccc3c(N)n[nH]c3c2)cc(N2CCCCC2)n1` [GSK2228768], the “%Inh” value is 56%.

Take `Nc1nc(-c2cccnc2)c(-c2ccnc3ccccc23)s1` [GW684083]: the “%Inh” value is given as 0%.

In the case of `O=C(Nc1ccccc1)Nc1ccc(Oc2ccc3nccn3n2)cc1`, the “%Inh” value worked out at 0%.

As to `O=C(Nc1ccccc1F)NC1CCN(c2ccnc(Nc3ccc(F)cc3)n2)C1` (stereo not drawn) [GSK1379722], the “%Inh” value stood at 0%.

Take `CNc1nccc(-c2c(-c3ccc(F)cc3)ncn2CCCN2CCOCC2)n1` [SB-222516]: the “%Inh” value is 1%.

In the case of `CCn1c(-c2ccncc2)nc2cnccc21` [SB-735216], the “%Inh” value was found to be 0%.

For the compound `Fc1cccc(COc2ccc(Nc3ncnc4sc(-c5ccc[nH]5)cc34)cc2Cl)c1` [GW707818], the “%Inh” value was found to be 0%.

Regarding `N#Cc1ccc(Oc2ccc(Nc3ncnc4cc[nH]c34)cc2Cl)cc1`, the “%Inh” value is 8%.

In the case of `Cc1cc(N2CCC(NS(=O)(=O)c3ccc(F)cc3)CC2)nc(Nc2cccc(C#N)c2)n1.O=C(O)C(F)(F)F` [GSK1653537], the “%Inh” value worked out at 3%.

As to `CC(C)(C)OC(=O)NC1CCCN(c2cc(-c3ccc4c(N)n[nH]c4c3)nc(N)n2)C1` (stereo not drawn) [GSK2286096], the “%Inh” value is 0%.

Take `Fc1ccc(-c2ncn(CCCNCc3ccccc3)c2-c2ccncc2)cc1`: the “%Inh” value is given as 26%.

Turning to `Cc1ccc(C)c(NC(=O)NCCNc2ccnc(Nc3ccc(F)cc3)n2)c1` [GSK1379878], the “%Inh” value is listed as 0%.

For `CSc1nn2c(=O)cc(N3CCOCC3)nc2n1Cc1cccc(Cl)c1Cl` [GSK2347225], the “%Inh” value turned out to be 24%.

On to `c1ccc(-c2ccc3c(-c4ccnc(Nc5ccc6c(c5)OCCO6)n4)cnn3n2)cc1` [GW818941], for which the “%Inh” value is recorded as 0%.

Consider `CCc1nc(-c2cccc(N(C)S(=O)(=O)c3ccccc3)c2)c(-c2ccnc(Nc3ccc(N4CCN(C(C)=O)CC4)nc3)n2)s1` [GSK1645895], for which the “%Inh” value turned out to be 0%.

For `Cl.Cl.c1ccc(-c2cc3ccncc3cc2OC2CCNCC2)cc1` [GSK1122999], the “%Inh” value is given as 0%.

Regarding `CS(=O)(=O)CCNCc1nc(-c2ccc3ncnc(Nc4ccc(OCc5cccc(F)c5)c(Cl)c4)c3c2)cs1.Cl` [GW583340], the “%Inh” value came out at 0%.

For `Cc1cccc(-c2nc(Nc3ccc4[nH]nnc4c3)c3ccccc3n2)n1` [GW867587], the “%Inh” value came out at 0%.

With `Nc1nc(-c2ccccn2)c(-c2ccnc3ccccc23)s1` [GW548057], the “%Inh” value is recorded as 0%.
